Rows were chosen to be rich in hits. Some 6.3% of all compounds tested hit in one or more screens of this group.
tim23-1 inh – growth inhibitors of tim23-1 mutant yeast. S. cerevisiae tim23-1 growth, BacTiter-Glo luminescence, 24 h. inhibition, % at 20 µM. 330,000 compounds, 1.3% hits. AID 463212;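 active = growth inhibition of the mutant yeast at or above 50%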;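 note: temperature-sensitive mutant grown at 25 °C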
MPTP inh – permeability transition pore inhibition; isolated mouse mitochondria, Ca2+ swelling absorbance, 30 min; inhibition, % at 10 µM; 360,000 compounds, 1.4% hits; AID 602449;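 active = inhibition of 50% or more, scaled per plate between neutral and stimulator controls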
tim10-1 inh – inhibits growth of tim10-1 mutant yeast | inhibition, % at 20 µM | S. cerevisiae tim10-1 ts strain growth, BacTiter-Glo, 24 h | 330,000 compounds, 2.2% hits;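 active = inhibition of at least 40%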;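 note: mutant grown at 25 °C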
TIM10 inh – TIM10 yeast growth inhibition | S. cerevisiae TIM10 strain growth, BacTiter-Glo luminescence, 24 h | inhibition, % at 10 µM | 330,000 compounds, 1.4% hits | AID 463195;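 active = inhibition of 40% or more at the single tested concentration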;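 note: wild-type TIM10 isogenic control strain grown at permissive 25 °C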
Mdm2 MdmX PPI – disrupts the human Mdm2-MdmX interaction; 330,000 compounds, 3% hits; AID 485346; inhibition, % at 8 µM; SaOS-2 split-luciferase Mdm2/MdmX complementation, luminescence; O15151+Q00987;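 active = inhibition of at least 50% at 8 µM in the primary screen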
Mdm2-MdmX conf – human Mdm2/MdmX binding inhibition, confirmed. shares compounds with Mdm2 MdmX PPI. AID 489028. 10,000 compounds, 55% hits. inhibition, % at 8 µM. luminescent assay; in the data active = inhibition above about 40%
FLuc counter – inhibits full-length luciferase, flagging false Mdm2/MdmX hits. shares compounds with Mdm2 MdmX PPI. SaOS-2 full-length luciferase counterscreen, luminescence. inhibition, % at 8 µM. 6,200 compounds, 77% hits. AID 504607;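 active = mean inhibition at 8 µM reaching about 37%, which flags the compound as non-specific, limit read from the data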;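 note: p53-null SaOS-2 cells with luciferase driven by a doxycycline-inducible promoter; compound on cells about two nights before reading with doxycycline added after day one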
Hits are given with their value.

`COc1cc(NC(=O)c2c(-c3ccccc3Cl)noc2C)c2ncccc2c1` gave tim23-1 inh inactive, MPTP inh inactive, tim10-1 inh inactive, TIM10 inh inactive and Mdm2 MdmX PPI inactive.
For CCOc1cc(N2CCOCC2)c(OCC)cc1NC(=O)c1[nH]c(C)c(C(C)=O)c1C the results were tim23-1 inh inactive, MPTP inh inactive, tim10-1 inh inactive, TIM10 inh inactive, Mdm2 MdmX PPI 56, Mdm2-MdmX conf inactive and FLuc counter 86.
Cn1c(N)c(C(=O)COC(=O)c2cc(-c3ccccc3)nc3ccccc23)c(=O)n(C)c1=O was read as tim23-1 inh inactive, tim10-1 inh inactive, TIM10 inh inactive, Mdm2 MdmX PPI 66, Mdm2-MdmX conf inactive and FLuc counter 60.
CCN1C(=NCc2ccco2)N[C@@H](c2cccc(F)c2)C(C(=O)OC)=C1C was read as tim23-1 inh inactive, MPTP inh inactive, tim10-1 inh inactive, TIM10 inh inactive and Mdm2 MdmX PPI inactive.
C[C@H](O)[C@@H]1C(=O)N2CCc3ccc(N4CCN(C)CC4)cc3[C@@H]2C[C@@H]1N(C)C(=O)c1cccnc1 was read as MPTP inh inactive.
CCCCOCCCNC(=O)C[C@@H]1C[C@@]2(C(=O)OCC)CCCC=C2N(Cc2ccc(Cl)cc2Cl)C1=O was read as MPTP inh inactive.
Screening N#Cc1ccc(C(=O)N2CCC3CC2c2cc(-c4ccc(F)cc4)ccc23)cc1 (centres undefined) returned MPTP inh inactive.
Screening CN1C(=O)[C@@H]2C[C@@]3([C@@]45C[C@H]6C(=O)N(C)[C@@H](Cc7ccccc7)C(=O)N6[C@@H]4Nc4ccccc45)c4ccccc4N[C@H]3N2C(=O)[C@@H]1Cc1ccccc1 returned tim23-1 inh inactive, MPTP inh inactive, tim10-1 inh inactive, TIM10 inh inactive and Mdm2 MdmX PPI inactive.
Screening CCCCCCCCN1C(=O)[C@H](CC(=O)NCc2ccccc2)C[C@@]2(C(=O)OC)CCCCC=C12 returned MPTP inh inactive.
For Cc1ccc(-c2nc3ccccc3n2C(C(=O)NC(C)(C)C)C2CC2)cc1 (centres undefined) the results were MPTP inh inactive.
`C=CCn1c(SCC(=O)Nc2cc(C)on2)nc2sc(C)c(C)c2c1=O` gave tim23-1 inh inactive, MPTP inh inactive, tim10-1 inh inactive, TIM10 inh inactive, Mdm2 MdmX PPI 51 and Mdm2-MdmX conf inactive.
`Cc1cc(C)n2c(Nc3c(C)cccc3C)c(CC(C)C)nc2n1` gave MPTP inh inactive.
Screening COc1ccc2ccccc2c1/C=N/NC(=S)Nc1cc(S(=O)(=O)N2CCOCC2)ccc1N1CCOCC1 returned tim23-1 inh inactive, MPTP inh inactive, tim10-1 inh inactive, TIM10 inh inactive and Mdm2 MdmX PPI inactive.
CCOC(=O)Cn1cc(Cn2c3ccccc3c(=O)n2C(C)C)nn1 was read as MPTP inh inactive.
`NC1=NC(=Nc2ccc(Cl)cc2)c2ccccc21` gave tim23-1 inh inactive, MPTP inh inactive, tim10-1 inh inactive, TIM10 inh inactive, Mdm2 MdmX PPI 55 and Mdm2-MdmX conf inactive.
CCOc1cccc(-c2nnc3sc(-c4cc(OC)c(OC)c(OC)c4)nn23)c1 was read as tim23-1 inh inactive, MPTP inh inactive, tim10-1 inh inactive, TIM10 inh inactive, Mdm2 MdmX PPI 61 and Mdm2-MdmX conf inactive.
CCc1ccc(OCC(=O)Nc2ccc(-c3nc4ccccc4o3)c(O)c2)cc1 was read as tim23-1 inh inactive, MPTP inh inactive, tim10-1 inh inactive, TIM10 inh inactive and Mdm2 MdmX PPI inactive.
For Cn1cc(C(=O)c2ccc(Cl)cc2Cl)cc1C(=O)N/N=C(\N)COc1ccc(Cl)cc1Cl the results were tim23-1 inh inactive, MPTP inh inactive, tim10-1 inh inactive, TIM10 inh inactive, Mdm2 MdmX PPI 67, Mdm2-MdmX conf 41 and FLuc counter 40.
O=C1c2ccc3c4c(ccc(c24)C(=O)N1c1cccc(O)c1)C(=O)N(c1cccc(O)c1)C3=O was read as tim23-1 inh inactive, MPTP inh inactive, tim10-1 inh inactive, TIM10 inh inactive, Mdm2 MdmX PPI 65, Mdm2-MdmX conf 47 and FLuc counter inactive.
Screening CCN1C(=O)C(O)(CC(=O)c2c(C)coc2C)c2ccccc21 (centres undefined) returned tim23-1 inh inactive, MPTP inh inactive, tim10-1 inh inactive, TIM10 inh inactive and Mdm2 MdmX PPI inactive.
`Cc1cccc(NC(=O)CSc2nc3ccccc3nc2N2CCCC2)c1` gave tim23-1 inh inactive, MPTP inh inactive, tim10-1 inh inactive, TIM10 inh inactive, Mdm2 MdmX PPI 85, Mdm2-MdmX conf 45 and FLuc counter 81.
Screening O=C(/C=C\Nc1ccc2c(c1)OCO2)c1cccs1 returned tim23-1 inh inactive, MPTP inh inactive, tim10-1 inh inactive, TIM10 inh inactive and Mdm2 MdmX PPI inactive.
`NC(=O)N/N=C\c1cc(Br)ccc1O` gave tim23-1 inh inactive, MPTP inh inactive, tim10-1 inh inactive, TIM10 inh inactive and Mdm2 MdmX PPI inactive.
Screening O=C1NC(=O)C2(N1)C(=O)c1cccc3cccc2c13 (centres undefined) returned MPTP inh inactive.
For COc1cc(OC)cc(-c2nnc(SCC(=O)N(Cc3ccccc3)C(C)(C)C)o2)c1 the results were tim23-1 inh inactive, MPTP inh inactive, tim10-1 inh inactive, TIM10 inh inactive and Mdm2 MdmX PPI inactive.
Screening COc1ccccc1C(C)Nc1nc(-c2cccnc2)nc2ccccc12 (centres undefined) returned tim23-1 inh inactive, MPTP inh inactive, tim10-1 inh inactive, TIM10 inh inactive and Mdm2 MdmX PPI inactive.
`COc1ccc2c(c1)C(=O)[C@H](O)[C@@H](c1ccc(OC)c(Br)c1)O2` gave tim23-1 inh inactive, tim10-1 inh inactive, TIM10 inh inactive, Mdm2 MdmX PPI 71 and Mdm2-MdmX conf inactive.
Screening Cn1ncc2c(Nc3ccccc3Cl)nc(Nc3ccccc3Cl)nc21 returned tim23-1 inh inactive, MPTP inh inactive, tim10-1 inh inactive, TIM10 inh inactive, Mdm2 MdmX PPI 54 and Mdm2-MdmX conf inactive.
`O=C(O)C1CCC2CCCC21` (centres undefined) gave MPTP inh inactive.
O=C(CSc1ncccn1)NC(=O)NC1CCCC1 was read as MPTP inh inactive.
Screening COc1ccc(OC)c(NC(=O)C2(C)CCN2C(=O)CCC2CCCC2)c1 (centres undefined) returned MPTP inh inactive.
Screening COC(=O)c1ccccc1COc1cccn2c(N(C)Cc3cccs3)c(C)nc12 returned MPTP inh inactive.
`COc1ccc(C(NC(=O)C(C)C)c2ccc3cccnc3c2O)cc1` (centres undefined) gave tim23-1 inh inactive, MPTP inh inactive, tim10-1 inh inactive, TIM10 inh inactive, Mdm2 MdmX PPI 77, Mdm2-MdmX conf 83 and FLuc counter inactive.

From PubChem BioAssay
